What all share (experiment): NCI-60 one-dose screen, 48 h (100 = growth as untreated, 0 = no growth, -100 = all killed)
Holding throughout (settings): 10 µM unless noted

Test [1] has as its system NCI-H23 lung.
In test [2] the test system is NCI-H226 lung.
For test [3], the system named is NCI-H322M lung.
In test [4] the test system is HOP-62 NSCLC.
Test [5] relates to NCI-H460 lung.
In test [6] the test system is HOP-92 NSCLC.
Test [7] concerns NCI-H522 lung.
Test [8] concerns A549/ATCC NSCLC.
The subject of test [9] is 786-0 renal.
Test [10] has as its system COLO 205 colon.
Test [11] concerns DU-145 prostate.
For test [12], the system named is K-562 leukemia.
Test [13] has as its system MALME-3M melanoma.
Test [14] concerns MDA-MB-231 breast.
The subject of test [15] is RXF 393 renal.
The test system of test [16] is SF-268 CNS.
Test [17] relates to SF-295 CNS.
Test [18] has as its system SF-539 CNS.
The test system of test [19] is UACC-257 melanoma.
In test [20] the test system is M14 melanoma.

Structures are written as SMILES. The panel holds about 83,000 compounds, 20% with a hit somewhere; the sample as a whole holds those more often.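 Method: cells in 96-well plates; compound added at one concentration; 48 h incubation; percent growth measured; values under 10 scored active.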 Unmarked numbers belong to inactive results. Calls of active or inactive are those of the source.

Consider `O=C(Nc1ccc(Nc2ccncc2)cc1)c1ccc(C(=O)Nc2ccc(Nc3ccncc3)cc2)cc1`, for which the growth in test [1] was 59.2%; in test [2], 68.8%; in [3] it was 71.9%; in [4], 82.1%; in test [5] it was 88.2%; in test [6], 28.9%. Besides, the growth in [7] was 47.4%; in [8], 69.5%; in test [9], 84.5%; in test [10], 27.7%; in [11], 85.8%; in [12] it was 53.5%. For the same compound, the growth in test [13] was 5.82% (active); in [14], 84.4%; in [15], 100%; in [16], 75%; in test [17] it was 91.7%; in [18] it was 82.6%. For the same compound, the growth in test [19] was 24.2%; in [20], 44.2%.

With `N#CCN1C(=O)C2C3=C(CCCC3)SC2N=C1CN1CCCC1` (stereo not given), the growth was 97.9% in [1]; 87.5% in test [2]; 91.2% in [3]; 89.6% in test [4]; 117% in [5]; -1.97% (active) in test [6]. For the same compound, the growth is 92.5% in [7]; 93.1% in test [8]; 92% in [9]; 122% in [10]; 99.7% in test [11]; 70.1% in test [12]. Also, the growth in test [13] is 111%; in test [14], 94.9%; in test [15] it was 88.6%; in test [16], 118%; in [17] it was 107%; in [18], 92.5%. Moreover, the growth in [19] is 96.8%; in test [20] it was 120%.

With `O=[N+]([O-])c1ccc(OCCO)cc1`, the growth in [1] was 99.6%; in test [2], 99.7%; in [3] it was 104%; in test [4] it was 101%; in test [5], 108%; in [6], 81.2%. Also, the growth in test [7] was 102%; in test [8] it was 105%; in test [9], 109%; in [10] it was 107%; in test [11], 107%; in [12] it was 78.8%. Further, the growth in test [13] is 107%; in [14], 114%; in test [15], 105%; in test [16] it was 100%; in [17], 105%; in test [18] it was 108%. Moreover, the figures for the growth in test [19] and in [20] were 104% and 109%, respectively.

Regarding `COc1cccc(-c2nn(-c3ccccc3)cc2-c2ccnc(NCCNC(=O)Nc3cccc(C(F)(F)F)c3)c2)c1`, the growth in [1] is 35.8%; in [2], 61%; in test [3] it was 35.8%; in test [4], 9.97% (active); in test [5], 7.98% (active); in [6], 0.983% (active). Besides, the growth in test [7] is -17.9% (active); in [8], 7.06% (active); in [9], 22.7%; in [10] it was -13.3% (active); in test [11], 26.2%; in test [12], 2.52% (active). For the same compound, the growth was 51.2% in test [13]; -10% (active) in test [14]; 21.6% in [15]; 35.2% in test [16]; 27.6% in test [17]; 57.7% in [18]. For the same compound, the results for the growth in test [19] and in [20] were 27.6% and 7.52% (active), respectively.

As to `N#Cc1c(N)nn(C(=O)c2ccc(NC(=O)c3ccccn3)cc2)c1-c1ccc(Cl)cc1`, the growth is 20% in [1]; 20.1% in test [2]; 22.2% in [3]; -18.4% (active) in test [4]; 15.9% in test [5]; 7.04% (active) in [6]. The growth in [7] is 36.3%; in test [8] it was 35.4%; in test [9], 9.76% (active); in [10], 1.15% (active); in test [11], 3.96% (active); in test [12], 34.2%. Besides, the growth in [13] was -17.5% (active); in test [14], 61.1%; in test [15], 54%; in test [16], -8.49% (active); in [17], 54.9%; in test [18], -27.8% (active). Moreover, the growth in test [19] is 48%; in [20] it was 17.1%.

In the case of `Cc1ccc2c(c1)Sc1c(ccc3ccccc13)N2`, the growth in test [1] is 74.7%; in test [2], 75.4%; in test [3] it was 90%; in test [4] it was -2.75% (active); in [5], 20.8%; in test [6] it was 75.3%. The growth in test [7] is 61.3%; in [8], 59%; in test [9], 18.1%; in test [10] it was 91.5%; in test [11] it was 82.9%; in test [12], 39.7%. Moreover, the growth in test [13] is 90.7%; in test [14], 50.6%; in test [15], 63.6%; in [16] it was 59.5%; in [17], 69.8%; in [18] it was 47.5%. Also, the growth in test [19] was 80.4%; in test [20], 65.4%.

Take `COc1ccc(-c2csc(C3=C(O)CN(CCCN4CCCC4=O)C3=N)n2)cc1OC`: the growth was 94.5% in test [1]; 97.2% in test [2]; 109% in test [3]; 90.2% in test [4]; 113% in test [5]; 62.8% in [6]. Further, the growth in test [7] is 119%; in test [8] it was 91.6%; in test [9] it was 99.3%; in test [10] it was 106%; in [11], 103%; in test [12], 88.9%. Further, the growth in [13] is 129%; in [14] it was 79.6%; in test [15], 78.3%; in test [16] it was 121%; in test [17], 92%; in test [18], 90.1%. Moreover, the growth in test [19] was 97.2%; in test [20], 122%.

Values taken from PubChem BioAssay (NCI).
